Reference: PubChem BioAssay (NCI)
The panel holds about 83,000 compounds, 20% with a hit somewhere; the sample as a whole holds those more often.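 Results are percent growth after 48 hours of single-concentration exposure. 100 means growth as in untreated cells, lower positive values show inhibition; negative values down to -100 show cell death.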 Values without a mark were called inactive. Activity calls are given as the source filed them. The calls were made as follows: active = growth percent below 10; inactive = the rest.

What was measured:
Assay in all cases: NCI-60 one-dose screen, 48 h (100 = growth as untreated, 0 = no growth, -100 = all killed)
Settings in all cases: 10 µM
DU-145 prostate = tested on: DU-145 prostate
K-562 leukemia = tested on: K-562 leukemia
MALME-3M melanoma = tested on: MALME-3M melanoma
MDA-MB-231 breast = tested on: MDA-MB-231 breast
RXF 393 renal = tested on: RXF 393 renal
SF-268 CNS = tested on: SF-268 CNS
SF-295 CNS = tested on: SF-295 CNS
SF-539 CNS = tested on: SF-539 CNS
UACC-257 melanoma = tested on: UACC-257 melanoma
M14 melanoma = tested on: M14 melanoma
HCT-15 colon = tested on: HCT-15 colon
HT29 colon = tested on: HT29 colon
SNB-75 CNS = tested on: SNB-75 CNS
SNB-19 CNS = tested on: SNB-19 CNS
U251 CNS = tested on: U251 CNS
PC-3 prostate = tested on: PC-3 prostate
SK-MEL-5 melanoma = tested on: SK-MEL-5 melanoma
UACC-62 melanoma = tested on: UACC-62 melanoma
LOX IMVI melanoma = tested on: LOX IMVI melanoma
SK-MEL-28 melanoma = tested on: SK-MEL-28 melanoma

## O=c1cc(CSc2nnc(-c3ccccc3)n2-c2ccc(F)cc2)c2ccc3ccccc3c2o1
DU-145 prostate
  growth: 109%
K-562 leukemia
  growth: 82.9%
MALME-3M melanoma
  growth: 97%
MDA-MB-231 breast
  growth: 91.1%
RXF 393 renal
  growth: 108%
SF-268 CNS
  growth: 93.8%
SF-295 CNS
  growth: 95.9%
SF-539 CNS
  growth: 98.7%
UACC-257 melanoma
  growth: 103%
M14 melanoma
  growth: 102%
HCT-15 colon
  growth: 98.2%
HT29 colon
  growth: 96.4%
SNB-75 CNS
  growth: 92.9%
SNB-19 CNS
  growth: 99.1%
U251 CNS
  growth: 98.8%
PC-3 prostate
  growth: 79%
SK-MEL-5 melanoma
  growth: 79%
UACC-62 melanoma
  growth: 83.2%
LOX IMVI melanoma
  growth: 90.3%
SK-MEL-28 melanoma
  growth: 104%

## NC1CCC(Nc2nc(NCc3ccc(-c4ccco4)nc3)c3ncn(C4CCCC4)c3n2)CC1 (stereo unspecified)
DU-145 prostate
  growth: 6.46% (active)
K-562 leukemia
  growth: 2.46% (active)
MALME-3M melanoma
  growth: -40.6% (active)
MDA-MB-231 breast
  growth: 3.81% (active)
RXF 393 renal
  growth: -50.5% (active)
SF-268 CNS
  growth: 0.711% (active)
SF-295 CNS
  growth: 0.17% (active)
SF-539 CNS
  growth: -25.7% (active)
UACC-257 melanoma
  growth: -8.84% (active)
M14 melanoma
  growth: -23.5% (active)
HCT-15 colon
  growth: 3.49% (active)
HT29 colon
  growth: -21.9% (active)
SNB-75 CNS
  growth: -46.9% (active)
SNB-19 CNS
  growth: 14.2%
U251 CNS
  growth: 5.19% (active)
PC-3 prostate
  growth: -1.27% (active)
SK-MEL-5 melanoma
  growth: -6.6% (active)
UACC-62 melanoma
  growth: -31% (active)
LOX IMVI melanoma
  growth: -26.2% (active)
SK-MEL-28 melanoma
  growth: 0.269% (active)

## CC(=O)Oc1c(C)c(C)c2c(c1C)CCC(C)(CC(=O)OCCCCCCCCCCC[P+](c1ccccc1)(c1ccccc1)c1ccccc1)O2 (stereo unspecified)
DU-145 prostate
  growth: -71.5% (active)
K-562 leukemia
  growth: -33.9% (active)
MALME-3M melanoma
  growth: -66.3% (active)
MDA-MB-231 breast
  growth: -88.9% (active)
RXF 393 renal
  growth: -89.5% (active)
SF-268 CNS
  growth: -72.3% (active)
SF-295 CNS
  growth: -79.8% (active)
SF-539 CNS
  growth: -93.6% (active)
UACC-257 melanoma
  growth: -80.5% (active)
M14 melanoma
  growth: -87.5% (active)
HCT-15 colon
  growth: -69.3% (active)
HT29 colon
  growth: -53.9% (active)
SNB-75 CNS
  growth: -47.8% (active)
SNB-19 CNS
  growth: -78.8% (active)
U251 CNS
  growth: -93.1% (active)
PC-3 prostate
  growth: -51% (active)
SK-MEL-5 melanoma
  growth: -96.7% (active)
UACC-62 melanoma
  growth: -86.1% (active)
LOX IMVI melanoma
  growth: -92.6% (active)
SK-MEL-28 melanoma
  growth: -86.9% (active)

## COc1ccc(C2CC(c3ccc(-c4ccccc4)cc3)=NN2c2ccc(S(N)(=O)=O)cc2)cc1 (stereo unspecified)
DU-145 prostate
  growth: 83.2%
K-562 leukemia
  growth: 52.7%
MALME-3M melanoma
  growth: 95.8%
MDA-MB-231 breast
  growth: 69.6%
RXF 393 renal
  growth: 73.3%
SF-268 CNS
  growth: 68%
SF-295 CNS
  growth: 86.5%
SF-539 CNS
  growth: 98.7%
UACC-257 melanoma
  growth: 82.7%
M14 melanoma
  growth: 89.6%
HCT-15 colon
  growth: 45.6%
HT29 colon
  growth: 48.6%
SNB-75 CNS
  growth: 81.7%
SNB-19 CNS
  growth: 65.2%
U251 CNS
  growth: 66.8%
PC-3 prostate
  growth: 19.7%
SK-MEL-5 melanoma
  growth: 85.5%
UACC-62 melanoma
  growth: 71.1%
LOX IMVI melanoma
  growth: 50.3%
SK-MEL-28 melanoma
  growth: 85.4%

## C#C[C@]1(O)CC[C@H]2[C@@H]3CC[C@H]4CC(F)(F)CC[C@]4(C)[C@H]3CC[C@@]21C
DU-145 prostate
  growth: 61.2%
K-562 leukemia
  growth: 76.2%
MALME-3M melanoma
  growth: 88%
MDA-MB-231 breast
  growth: 101%
RXF 393 renal
  growth: 86.4%
SF-268 CNS
  growth: 92.9%
SF-295 CNS
  growth: 69.1%
SF-539 CNS
  growth: 54.6%
UACC-257 melanoma
  growth: 78.3%
M14 melanoma
  growth: 80.4%
HCT-15 colon
  growth: 94.6%
HT29 colon
  growth: 64.1%
SNB-75 CNS
  growth: 70.5%
SNB-19 CNS
  growth: 80.3%
U251 CNS
  growth: 73.3%
PC-3 prostate
  growth: 70.7%
SK-MEL-5 melanoma
  growth: 94.3%
LOX IMVI melanoma
  growth: 89.1%
SK-MEL-28 melanoma
  growth: 74.4%

## CC(C)c1ncc(CO)n1Cc1c(Cl)cccc1Cl
DU-145 prostate
  growth: 106%
K-562 leukemia
  growth: 92.3%
MALME-3M melanoma
  growth: 103%
MDA-MB-231 breast
  growth: 115%
RXF 393 renal
  growth: 95.8%
SF-268 CNS
  growth: 96.5%
SF-295 CNS
  growth: 96.1%
SF-539 CNS
  growth: 98.7%
UACC-257 melanoma
  growth: 106%
M14 melanoma
  growth: 109%
HCT-15 colon
  growth: 97.7%
HT29 colon
  growth: 99.4%
SNB-75 CNS
  growth: 91.6%
SNB-19 CNS
  growth: 142%
U251 CNS
  growth: 101%
PC-3 prostate
  growth: 94.4%
SK-MEL-5 melanoma
  growth: 100%
LOX IMVI melanoma
  growth: 104%
SK-MEL-28 melanoma
  growth: 120%

## O=S(=O)(NC1c2ccccc2Oc2ccccc21)c1ccccc1
DU-145 prostate
  growth: 112%
K-562 leukemia
  growth: 91.3%
MALME-3M melanoma
  growth: 97.8%
MDA-MB-231 breast
  growth: 100%
RXF 393 renal
  growth: 86.6%
SF-268 CNS
  growth: 98.9%
SF-295 CNS
  growth: 97.8%
SF-539 CNS
  growth: 93.7%
UACC-257 melanoma
  growth: 98.2%
M14 melanoma
  growth: 98.7%
HCT-15 colon
  growth: 91.8%
HT29 colon
  growth: 92.2%
SNB-75 CNS
  growth: 88.4%
SNB-19 CNS
  growth: 105%
U251 CNS
  growth: 91.9%
PC-3 prostate
  growth: 88.2%
SK-MEL-5 melanoma
  growth: 102%
LOX IMVI melanoma
  growth: 87.5%
SK-MEL-28 melanoma
  growth: 101%

## COc1cc(C2C(C#N)=C(c3c[nH]c4ccccc34)Nc3nc(N)[nH]c(=O)c32)cc(OC)c1OC (stereo unspecified)
DU-145 prostate
  growth: 86.5%
K-562 leukemia
  growth: 50.4%
MALME-3M melanoma
  growth: 71.1%
MDA-MB-231 breast
  growth: 89.5%
RXF 393 renal
  growth: 73.2%
SF-268 CNS
  growth: 88.3%
SF-295 CNS
  growth: 97.6%
SF-539 CNS
  growth: 48.4%
UACC-257 melanoma
  growth: 99.1%
M14 melanoma
  growth: 95.7%
HCT-15 colon
  growth: 105%
HT29 colon
  growth: 107%
SNB-75 CNS
  growth: 80%
SNB-19 CNS
  growth: 66.5%
U251 CNS
  growth: 73.6%
PC-3 prostate
  growth: 62.8%
SK-MEL-5 melanoma
  growth: 67.4%
LOX IMVI melanoma
  growth: 52%
SK-MEL-28 melanoma
  growth: 56.2%
